{
  "source": "paper PMC5540273",
  "about": "(PLoS ONE, 2017);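 note: KINOMEscan kinase panel screen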",
  "data": [
    {"tested_on": "INSRR", "conditions": "concentration: 1 μM, replicates: in singlicate; n = 1", "units": {"%Inh": "%"}, "values": [
      {"smiles": "N#Cc1ccc(-c2cc(-c3c[nH]nc3-c3ccccn3)ccn2)cc1", "note": "[GW693028]", "%Inh": 0},
      {"smiles": "CCc1ccnc(/C=C/c2n[nH]c3cc(Sc4ccccc4C(=O)NC)ccc23)c1", "%Inh": 0},
      {"smiles": "NCCNS(=O)(=O)c1ccc(-c2ccnc3[nH]ccc23)cc1", "note": "[GSK977617]", "%Inh": 2},
      {"smiles": "Cc1cccc(-c2nc(Nc3ccc4ncsc4c3)c3ccccc3n2)n1", "note": "[GW867588]", "%Inh": 0},
      {"smiles": "O=C1NC(=O)C(N2CCc3ccccc32)=C1c1cccc(Cl)c1", "note": "[SB-408010]", "%Inh": 0},
      {"smiles": "NS(=O)(=O)c1cccc(-c2ccc3ncc(N4CCOCC4)nc3c2)c1", "note": "[GSK1535721]", "%Inh": 0},
      {"smiles": "CN1c2ccc(CNc3ccc(F)cc3)cc2-c2c(cnn2C)S1(=O)=O", "%Inh": 0},
      {"smiles": "Cn1ccc2ncnc(Oc3ccc(NC(=O)Nc4ccncc4)c(Cl)c3)c21", "%Inh": 0},
      {"smiles": "COc1cc(Nc2nccc(N3CCC(NC(=O)c4cccc(NC(C)=O)c4)C3)n2)cc(OC)c1OC", "note": "(centres unmarked) [GSK1379754]", "%Inh": 0},
      {"smiles": "CSc1ccc(-c2cc3ncnc(SCC(=O)O)c3s2)cc1", "%Inh": 11},
      {"smiles": "CC(C)(C)n1cnc2c(N)ncnc21", "note": "[SKF-97359]", "%Inh": 0},
      {"smiles": "Cc1nnc(-c2ccc(C)c(-c3ccc(C(=O)Nc4ccc(NS(C)(=O)=O)cc4)cc3)c2)o1", "note": "[GW702865]", "%Inh": 0},
      {"smiles": "COc1ccc(S(=O)(=O)NC2CCN(c3cc(C)nc(Nc4cccc(C#N)c4)n3)CC2)cc1.O=C(O)C(F)(F)F", "note": "[GSK1653539]", "%Inh": 0},
      {"smiles": "Cc1c2ccc(N(C)c3ccnc(Nc4cccc(S(N)(=O)=O)c4)n3)cc2nn1Cc1ccccc1.Cl.Cl", "note": "[GW787226]", "%Inh": 58},
      {"smiles": "COc1cc2c(cc1OC[C@@H](O)CO)ncc1c3ccc(C#N)cc3[nH]c21", "%Inh": 0},
      {"smiles": "O=C(NCCCN1CCOCC1)c1cccc(Nc2nccc(Nc3ccc(Oc4ccccc4)cc3)n2)c1", "note": "[GW663929]", "%Inh": 0},
      {"smiles": "Cc1ccc(NC(=O)c2ccnc(N3CCN(C)CC3)c2)cc1-c1ccc(C(=O)NCC2CC2)cc1", "note": "[GW775604]", "%Inh": 0},
      {"smiles": "O=C(Nc1n[nH]c2cc(-c3cccc(F)c3)ccc12)C1CC1", "note": "[SB-735464]", "%Inh": 2},
      {"smiles": "COc1ccc(Nc2nccc(N3CCC(NC(=O)Nc4cccc(C(C)=O)c4)C3)n2)cc1", "note": "(centres unmarked) [GSK1379731]", "%Inh": 0},
      {"smiles": "COCCNC(=O)c1ccc(-c2cc(C(=O)NC3CC3)cc(F)c2C)cc1", "note": "[GW868318]", "%Inh": 19},
      {"smiles": "COc1ccc(CNC(=O)NC2CCN(c3ccnc(Nc4ccc(OC)cc4)n3)C2)cc1", "note": "(centres unmarked) [GSK1379727]", "%Inh": 0},
      {"smiles": "Nc1nccc(-c2c(-c3ccc(F)cc3)ncn2C2CCN(CC(F)(F)F)CC2)n1", "note": "[SB-236560]", "%Inh": 21},
      {"smiles": "O=C(NCCNc1ccnc(Nc2ccc(F)cc2)n1)Nc1ccccc1F", "note": "[GSK1379880]", "%Inh": 0},
      {"smiles": "O=C(Nc1cccc(-c2nn3ncccc3c2-c2ccnc(Nc3cccc(C(F)(F)F)c3)n2)c1)c1c(F)cccc1F", "note": "[GSK299495]", "%Inh": 0},
      {"smiles": "COc1ccc(Nc2ncc(C#N)c(Nc3ccccc3C(N)=O)n2)cc1N1CCN(C)CC1.Cl", "note": "[GSK1558669]", "%Inh": 100},
      {"smiles": "O=c1cc(N2CCOCC2)nc2n(Cc3cccc4ccccc34)ccn12", "note": "[GSK2333389]", "%Inh": 0},
      {"smiles": "Fc1ccc(-c2ncn(CCCN3CCOCC3)c2-c2ccccn2)cc1", "note": "[SB-211742]", "%Inh": 0},
      {"smiles": "CN1c2ccc(NCc3ccc(F)cc3)cc2-c2c(cnn2C)S1(=O)=O", "%Inh": 16},
      {"smiles": "Nc1nc(-c2ccc3c(N)n[nH]c3c2)cc(N2CCCC2)n1", "note": "[GSK2227430]", "%Inh": 0},
      {"smiles": "[2H]C([2H])(c1cccc(C(F)(F)F)c1C)n1ccn2c(=O)nc(N3CCOCC3)cc12", "note": "[GSK2336394]", "%Inh": 0},
      {"smiles": "CC(C)(CN)c1nc(-c2ccc(Cl)c(O)c2)c(-c2ccncc2)[nH]1.O=C(O)C(F)(F)F", "note": "[SB-477794]", "%Inh": 0},
      {"smiles": "COc1cc2ncn(-c3cc(OCc4sccc4Cl)c(C(N)=O)s3)c2cc1OC", "note": "[GSK448459]", "%Inh": 0},
      {"smiles": "COc1cc2c(cc1OCCN1CCN(C)CC1)ncc1c3ccc(C#N)cc3[nH]c21", "%Inh": 0},
      {"smiles": "Cc1nnc(-c2ccc3occ(-c4ccc(C(C)O)cc4)c3c2)o1", "note": "(centres unmarked)", "%Inh": 6},
      {"smiles": "Cn1cc(-c2ccc3c(c2)CCN3C(=O)Cc2ccccc2Cl)c2c(N)ncnc21", "note": "[GSK2608885]", "%Inh": 90.5}
    ]},
    {"tested_on": "INSR", "conditions": "concentration: 1 μM, replicates: in singlicate; n = 1", "units": {"%Inh": "%"}, "values": [
      {"smiles": "N#Cc1ccc(-c2cc(-c3c[nH]nc3-c3ccccn3)ccn2)cc1", "note": "[GW693028]", "%Inh": 1},
      {"smiles": "CCc1ccnc(/C=C/c2n[nH]c3cc(Sc4ccccc4C(=O)NC)ccc23)c1", "%Inh": 0},
      {"smiles": "Cc1cccc(-c2nc(Nc3ccc4ncsc4c3)c3ccccc3n2)n1", "note": "[GW867588]", "%Inh": 0},
      {"smiles": "O=C1NC(=O)C(N2CCc3ccccc32)=C1c1cccc(Cl)c1", "note": "[SB-408010]", "%Inh": 0},
      {"smiles": "NS(=O)(=O)c1cccc(-c2ccc3ncc(N4CCOCC4)nc3c2)c1", "note": "[GSK1535721]", "%Inh": 7},
      {"smiles": "CN1c2ccc(CNc3ccc(F)cc3)cc2-c2c(cnn2C)S1(=O)=O", "%Inh": 0},
      {"smiles": "Cn1ccc2ncnc(Oc3ccc(NC(=O)Nc4ccncc4)c(Cl)c3)c21", "%Inh": 11},
      {"smiles": "COc1cc(Nc2nccc(N3CCC(NC(=O)c4cccc(NC(C)=O)c4)C3)n2)cc(OC)c1OC", "note": "(centres unmarked) [GSK1379754]", "%Inh": 1},
      {"smiles": "CSc1ccc(-c2cc3ncnc(SCC(=O)O)c3s2)cc1", "%Inh": 0},
      {"smiles": "CC(C)(C)n1cnc2c(N)ncnc21", "note": "[SKF-97359]", "%Inh": 0},
      {"smiles": "Cc1nnc(-c2ccc(C)c(-c3ccc(C(=O)Nc4ccc(NS(C)(=O)=O)cc4)cc3)c2)o1", "note": "[GW702865]", "%Inh": 0},
      {"smiles": "COc1ccc(S(=O)(=O)NC2CCN(c3cc(C)nc(Nc4cccc(C#N)c4)n3)CC2)cc1.O=C(O)C(F)(F)F", "note": "[GSK1653539]", "%Inh": 0},
      {"smiles": "Cc1c2ccc(N(C)c3ccnc(Nc4cccc(S(N)(=O)=O)c4)n3)cc2nn1Cc1ccccc1.Cl.Cl", "note": "[GW787226]", "%Inh": 25},
      {"smiles": "COc1cc2c(cc1OC[C@@H](O)CO)ncc1c3ccc(C#N)cc3[nH]c21", "%Inh": 0},
      {"smiles": "O=C(NCCCN1CCOCC1)c1cccc(Nc2nccc(Nc3ccc(Oc4ccccc4)cc3)n2)c1", "note": "[GW663929]", "%Inh": 15},
      {"smiles": "Cc1ccc(NC(=O)c2ccnc(N3CCN(C)CC3)c2)cc1-c1ccc(C(=O)NCC2CC2)cc1", "note": "[GW775604]", "%Inh": 0},
      {"smiles": "O=C(Nc1n[nH]c2cc(-c3cccc(F)c3)ccc12)C1CC1", "note": "[SB-735464]", "%Inh": 9},
      {"smiles": "COc1ccc(Nc2nccc(N3CCC(NC(=O)Nc4cccc(C(C)=O)c4)C3)n2)cc1", "note": "(centres unmarked) [GSK1379731]", "%Inh": 0},
      {"smiles": "COCCNC(=O)c1ccc(-c2cc(C(=O)NC3CC3)cc(F)c2C)cc1", "note": "[GW868318]", "%Inh": 10},
      {"smiles": "COc1ccc(CNC(=O)NC2CCN(c3ccnc(Nc4ccc(OC)cc4)n3)C2)cc1", "note": "(centres unmarked) [GSK1379727]", "%Inh": 0},
      {"smiles": "Nc1nccc(-c2c(-c3ccc(F)cc3)ncn2C2CCN(CC(F)(F)F)CC2)n1", "note": "[SB-236560]", "%Inh": 0},
      {"smiles": "O=C(NCCNc1ccnc(Nc2ccc(F)cc2)n1)Nc1ccccc1F", "note": "[GSK1379880]", "%Inh": 0},
      {"smiles": "O=C(Nc1cccc(-c2nn3ncccc3c2-c2ccnc(Nc3cccc(C(F)(F)F)c3)n2)c1)c1c(F)cccc1F", "note": "[GSK299495]", "%Inh": 0},
      {"smiles": "COc1ccc(Nc2ncc(C#N)c(Nc3ccccc3C(N)=O)n2)cc1N1CCN(C)CC1.Cl", "note": "[GSK1558669]", "%Inh": 99.9},
      {"smiles": "O=c1cc(N2CCOCC2)nc2n(Cc3cccc4ccccc34)ccn12", "note": "[GSK2333389]", "%Inh": 0},
      {"smiles": "Fc1ccc(-c2ncn(CCCN3CCOCC3)c2-c2ccccn2)cc1", "note": "[SB-211742]", "%Inh": 0},
      {"smiles": "CN1c2ccc(NCc3ccc(F)cc3)cc2-c2c(cnn2C)S1(=O)=O", "%Inh": 0},
      {"smiles": "Nc1nc(-c2ccc3c(N)n[nH]c3c2)cc(N2CCCC2)n1", "note": "[GSK2227430]", "%Inh": 0},
      {"smiles": "[2H]C([2H])(c1cccc(C(F)(F)F)c1C)n1ccn2c(=O)nc(N3CCOCC3)cc12", "note": "[GSK2336394]", "%Inh": 2},
      {"smiles": "COc1cc2ncn(-c3cc(OCc4sccc4Cl)c(C(N)=O)s3)c2cc1OC", "note": "[GSK448459]", "%Inh": 0},
      {"smiles": "COc1cc2c(cc1OCCN1CCN(C)CC1)ncc1c3ccc(C#N)cc3[nH]c21", "%Inh": 0},
      {"smiles": "Cc1nnc(-c2ccc3occ(-c4ccc(C(C)O)cc4)c3c2)o1", "note": "(centres unmarked)", "%Inh": 11},
      {"smiles": "Cn1cc(-c2ccc3c(c2)CCN3C(=O)Cc2ccccc2Cl)c2c(N)ncnc21", "note": "[GSK2608885]", "%Inh": 48}
    ]}
  ]
}
